Source: PubChem
D1 PAM – human D1 dopamine receptor positive modulation; HEK293 TREx D1 cells, calcium flux, dopamine EC20 potentiation; potentiation, % at 10 µM; hit rate 0.036% among 360,000; AID 504651; in the data active = potentiation above about 30%
TRHR ag – activates the human TRH receptor; TRHR cells, calcium flux fluo-8, FDSS agonist mode; activation, % at 2 µM; hit rate 0.18% among 360,000; AID 493084
Target sequence (P34981 whole entry, looked up): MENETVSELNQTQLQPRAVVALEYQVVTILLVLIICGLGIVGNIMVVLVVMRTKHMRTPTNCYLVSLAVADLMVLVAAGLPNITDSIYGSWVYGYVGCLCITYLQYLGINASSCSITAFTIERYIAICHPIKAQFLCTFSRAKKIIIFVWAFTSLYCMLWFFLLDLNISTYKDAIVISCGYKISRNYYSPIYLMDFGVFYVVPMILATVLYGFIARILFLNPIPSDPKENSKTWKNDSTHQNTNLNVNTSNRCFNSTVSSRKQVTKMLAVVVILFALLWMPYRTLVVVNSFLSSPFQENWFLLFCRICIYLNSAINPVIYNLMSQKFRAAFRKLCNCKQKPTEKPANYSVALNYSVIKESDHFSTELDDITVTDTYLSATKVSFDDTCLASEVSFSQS
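TRHR-expressing cells, plated overnight in medium with 10% serum, were loaded with fluo-8 calcium dye at room temperature. After a 10 s baseline, library compound was pin-added and calcium release was recorded kinetically (ex 480/em 530) as agonist response.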
TRHR PAM – allosteric enhancers of human TRH receptor. P34981. TRHR cells, fluo-8 calcium fluorescence, EC20 TRH enhancement. enhancement, % at 2 µM. hit rate 0.66% among 360,000. AID 493056; in the data active = enhancement above about 30%
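TRHR-expressing cells loaded with fluo-8 calcium dye were read kinetically (ex 480/em 530) during compound addition, then stimulated with an EC20 of TRH (10 nM final). Enhancement of the Gq-mediated intracellular calcium response was scored.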
D1 antag – blocks dopamine activation of the human D1 receptor | P21728 | HEK293 TREx D1 cells, calcium flux, dopamine EC80; active compounds read low | activity change, negative = inhibition, % at 10 µM | hit rate 3.2% among 360,000; in the data active = activity change below about -30%
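Inducible Hek293 Trex D1 cells (tetracycline, overnight, 30 C). Calcium dye 30–90 min RT. Antagonist mode: EC80 dopamine added after 180 s compound read.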
D1 ag – human D1 receptor agonism. P21728. HEK293 T-REx D1 cells, calcium flux, agonist mode. activation, % at 2 µM. hit rate 1% among 360,000
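Inducible HEK293 T-REx D1 cells, force-coupled to calcium signalling, were plated at 4000 cells/well with tetracycline and held overnight at 30 C. After no-wash calcium dye loading, compound-evoked calcium rise over 180 s flagged agonists.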
Numbers stand for hits; - = inactive; . = not tested or not shown. Compounds with a hit are over-represented: about 4.6% of the library has one in this group of screens. Cut-off read from the data, not from the text of the source, unless noted: active = activation above about 30%; inactive = the rest.

SMILES	D1 PAM	TRHR ag	TRHR PAM	D1 antag	D1 ag
COc1ccc(NC(=O)CC2C(=O)N(c3ccc(OC)cc3)C(=O)N2CCC2=CCCCC2)cc1 (stereo unspecified)	-	-	-	-31	-
CCOc1ccc(NC(=O)COc2ccc(C(=O)NCC3CCCO3)cc2OC)cc1 (stereo unspecified)	-	-	-	-37	-
CCC(NC(=O)Cc1c(C)c2ccc(OC)c(C)c2oc1=O)C(=O)NC(Cc1ccc(Cl)cc1)C(=O)O (stereo unspecified)	-	-	-	-	-
CN1CCN(C(=O)C(=O)Nc2c3c(nn2-c2cccc(Cl)c2)CSC3)CC1	-	-	-	.	-
O=C(Cc1ccc(Br)cc1)Nc1ncc([N+](=O)[O-])s1	-	-	-	-	-
Cn1c(SCC(=O)N2c3ccccc3Sc3ccccc32)nc2ccccc21	-	-	-	-	-
CCOC(=O)N1CCN(C(=O)c2ccc3c(c2)N(Cc2ccccc2F)C(=O)c2ccccc2S3(=O)=O)CC1	-	-	-	-	-
CCCCCCCCCCCC(=O)NC(Cc1ccc(OC)c([N+](=O)[O-])c1)C(=O)O (stereo unspecified)	-	-	-	-48.2	137.1
NNC(=O)CNC(c1ccccc1)c1cc(Br)ccc1NC(=O)CCN1CCOCC1 (stereo unspecified)	-	-	36	-	-
Cc1cccc(CCNc2ncnc3onc(-c4ccc(Cl)cc4)c23)c1	-	-	-	-	-
Cc1noc(C)c1S(=O)(=O)Nc1ccc(C(=O)N2CCN(c3ccc(Cl)cc3)CC2)cc1	-	-	-	-36.0	-
Cn1c(NCCCCO)nc2c1c(=O)n(Cc1ccc(Cl)cc1)c(=O)n2C	-	-	-	-33.1	-
COc1cc(CN(C(=O)COc2ccccc2)c2ccccn2)cc(OC)c1OC	-	-	-	-	-
Cc1ccc(NC(=S)NC2CC3CCCC(C2)N3Cc2cccs2)cc1 (stereo unspecified)	-	-	-	-86.8	-
COc1ccc(NC(=O)c2cc3c(=O)n(C)c4ccccc4c3s2)cc1Cl	-	-	-	-67.9	-
CCC1CN(CC(=O)NCc2cccc(Br)c2)c2ccccc2S1 (stereo unspecified)	-	-	-	-35.3	-
Cc1cc(C)cc(NC(=O)CSc2nc3c([nH]c4ccccc43)c(=O)n2-c2ccc(F)cc2)c1	-	-	-	-	-
CNC(=O)c1ccc2nc(Cc3ccccc3)oc2c1	-	-	-	-	-
COc1cc2c(cc1OC)C1O[C@](CCCCN3C(=O)c4ccccc4C3=O)(C2)Oc2cc(C)n(Cc3ccccc3)c(=O)c21	-	-	-	-	-
Cc1ccc(OCC(=O)Nn2c(C)nc3ccccc3c2=O)c(C(C)C)c1	-	-	-	-	35
COc1ccc(CNC(=O)c2ccc3nc(CCc4ccccc4)oc3c2)cc1	-	-	-	-	53
CCN(CCO)Cc1csc2ccc(C(C)(C)C)cc12	-	-	-	-81.7	-
Cc1ccc(OCCC(=O)OCC(=O)Nc2ccc3c(c2)OCO3)cc1	-	-	-	-64	-
O=C(NC1CC2CCCC(C1)N2C(=O)Nc1cccc(F)c1)C1CC1 (stereo unspecified)	-	-	-	-	-
COc1ccc(C)cc1NC(=O)N1CCC(CN2CCOCC2)CC1	-	-	-	-	-
SMILES	D1 PAM	TRHR ag	TRHR PAM	D1 antag	D1 ag
O=C(NCCc1ccccc1)c1cccc(S(=O)(=O)NCc2ccccc2)c1	-	-	-	-	-
CC(C)(C)NC(=O)c1ccccc1NC(=O)C1CC(=O)N(C2CCCCC2)C1 (stereo unspecified)	.	-	-	-	-
O=c1c(S(=O)(=O)c2ccccc2)cn(Cc2ccccc2)c2cc(N3CCCC3)c(F)cc12	-	-	-	-	-
CCN(CC)c1nc2c(S(=O)(=O)c3ccccc3)nnn2c2ccc(Cl)cc12	-	-	-	-	-
Cc1ccc2nc(/C(C#N)=C\c3cc(O)ccc3[N+](=O)[O-])[nH]c2c1	-	-	-	-	-
Cc1cc(C)c2nc(N3CCCC(C(=O)NCCCN4CCOCC4)C3)sc2c1 (stereo unspecified)	-	-	-	-	-
CC(C)c1ccc(NC(=O)C2CCC(CNS(=O)(=O)c3ccc4c(c3)CCCC(=O)N4)CC2)cc1 (stereo unspecified)	-	-	-	-	-
CSc1ccccc1NC(=O)c1ccccc1	-	-	-	-32	-
CCCn1nc2cc(C(=O)NCC34CC5CC(CC(C5)C3)C4)ccc2c1OCC	-	-	-	-	-
COc1ccc(S(=O)(=O)c2nnn(-c3ccc(C)c(Cl)c3)c2C)cc1	-	-	-	-	30.7
Fc1ccc(CSc2ccc(-c3ccco3)nn2)cc1	-	-	-	-84.6	-
COc1ccc(CNC(=O)c2cc3c(=O)n(Cc4ccco4)ccc3nc2C)cc1	-	-	-	-35	-
